Assays:
Experiment in all cases: log2 ratio of Biotin-Ahx-Ub-VS probe labelling (fragment/DMSO); higher = less target engagement (more negative = stronger competition), active = hit call of the paper (q ≤ 0.05, log2 ratio ≤ -1)
Conditions in all cases: compound concentration: 200 uM; treatment time: 3 h
USP42 = molecular target: T1, USP42 (UniProt Q9H9J4)
T1 sequence (whole entry): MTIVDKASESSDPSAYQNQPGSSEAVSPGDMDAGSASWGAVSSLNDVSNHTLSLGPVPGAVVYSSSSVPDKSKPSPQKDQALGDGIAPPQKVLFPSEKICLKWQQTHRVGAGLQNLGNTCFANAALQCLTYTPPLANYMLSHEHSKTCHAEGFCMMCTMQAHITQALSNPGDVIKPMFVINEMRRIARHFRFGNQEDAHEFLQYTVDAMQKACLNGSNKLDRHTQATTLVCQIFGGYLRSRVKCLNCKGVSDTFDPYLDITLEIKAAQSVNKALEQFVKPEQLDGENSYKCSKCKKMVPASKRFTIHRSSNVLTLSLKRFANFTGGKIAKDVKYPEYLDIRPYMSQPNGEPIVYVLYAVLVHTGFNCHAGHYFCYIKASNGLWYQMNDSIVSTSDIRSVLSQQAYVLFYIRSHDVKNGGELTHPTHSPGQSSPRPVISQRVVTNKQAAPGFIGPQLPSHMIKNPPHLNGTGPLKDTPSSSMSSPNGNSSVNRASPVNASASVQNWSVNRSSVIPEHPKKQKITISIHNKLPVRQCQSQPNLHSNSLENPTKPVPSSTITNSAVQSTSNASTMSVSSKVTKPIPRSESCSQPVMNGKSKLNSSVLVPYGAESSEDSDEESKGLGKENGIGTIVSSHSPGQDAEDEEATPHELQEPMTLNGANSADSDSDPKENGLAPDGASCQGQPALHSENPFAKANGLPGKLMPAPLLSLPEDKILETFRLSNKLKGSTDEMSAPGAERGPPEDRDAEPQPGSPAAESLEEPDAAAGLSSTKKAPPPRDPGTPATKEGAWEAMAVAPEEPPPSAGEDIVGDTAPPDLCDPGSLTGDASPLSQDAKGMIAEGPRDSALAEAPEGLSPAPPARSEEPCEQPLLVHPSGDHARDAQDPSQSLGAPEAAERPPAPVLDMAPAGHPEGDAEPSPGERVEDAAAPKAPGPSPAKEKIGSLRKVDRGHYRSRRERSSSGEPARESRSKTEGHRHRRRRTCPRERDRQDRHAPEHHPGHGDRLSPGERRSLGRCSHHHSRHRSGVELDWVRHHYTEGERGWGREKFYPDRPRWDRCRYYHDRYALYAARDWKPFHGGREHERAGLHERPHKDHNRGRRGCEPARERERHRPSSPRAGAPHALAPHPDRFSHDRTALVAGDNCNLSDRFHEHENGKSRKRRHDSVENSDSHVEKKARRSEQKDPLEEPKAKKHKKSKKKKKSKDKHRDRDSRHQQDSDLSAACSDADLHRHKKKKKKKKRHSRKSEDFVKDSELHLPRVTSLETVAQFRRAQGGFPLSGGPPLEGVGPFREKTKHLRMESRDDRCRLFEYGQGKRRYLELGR
In short: (§1)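 HEK293T lysate (495 µg per sample, in Tris/CHAPS/IGEPAL buffer with protease inhibitors) was treated in triplicate with fragment at 200 µM or with DMSO for 3 h. It was then treated with Biotin-Ahx-Ub-VS (0.5 µM final) for 1 h. Labelled DUBs were NeutrAvidin-enriched, digested with LysC and trypsin, and run by diaPASEF LC-MS/MS. Spectronaut label-free quantities were global-median-normalised. Values are average log2 ratios fragment/DMSO by unpaired t-test, using proteins with ≥2 unique peptides.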

USP46 = USP46 (UniProt P62068)
USP46, sequence (P62068 whole entry): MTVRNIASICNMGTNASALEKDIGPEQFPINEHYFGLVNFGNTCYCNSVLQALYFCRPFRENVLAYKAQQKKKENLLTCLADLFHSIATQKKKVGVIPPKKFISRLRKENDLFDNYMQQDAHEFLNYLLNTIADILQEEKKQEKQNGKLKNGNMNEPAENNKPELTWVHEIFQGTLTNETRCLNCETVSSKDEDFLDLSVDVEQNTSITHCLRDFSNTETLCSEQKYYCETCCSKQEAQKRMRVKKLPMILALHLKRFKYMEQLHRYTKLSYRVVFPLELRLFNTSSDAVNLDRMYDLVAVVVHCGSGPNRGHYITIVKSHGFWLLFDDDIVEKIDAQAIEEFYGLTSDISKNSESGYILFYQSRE
In short: as §1

USP47 = molecular target: T2, USP47 (UniProt Q96K76)
T2 sequence (whole entry): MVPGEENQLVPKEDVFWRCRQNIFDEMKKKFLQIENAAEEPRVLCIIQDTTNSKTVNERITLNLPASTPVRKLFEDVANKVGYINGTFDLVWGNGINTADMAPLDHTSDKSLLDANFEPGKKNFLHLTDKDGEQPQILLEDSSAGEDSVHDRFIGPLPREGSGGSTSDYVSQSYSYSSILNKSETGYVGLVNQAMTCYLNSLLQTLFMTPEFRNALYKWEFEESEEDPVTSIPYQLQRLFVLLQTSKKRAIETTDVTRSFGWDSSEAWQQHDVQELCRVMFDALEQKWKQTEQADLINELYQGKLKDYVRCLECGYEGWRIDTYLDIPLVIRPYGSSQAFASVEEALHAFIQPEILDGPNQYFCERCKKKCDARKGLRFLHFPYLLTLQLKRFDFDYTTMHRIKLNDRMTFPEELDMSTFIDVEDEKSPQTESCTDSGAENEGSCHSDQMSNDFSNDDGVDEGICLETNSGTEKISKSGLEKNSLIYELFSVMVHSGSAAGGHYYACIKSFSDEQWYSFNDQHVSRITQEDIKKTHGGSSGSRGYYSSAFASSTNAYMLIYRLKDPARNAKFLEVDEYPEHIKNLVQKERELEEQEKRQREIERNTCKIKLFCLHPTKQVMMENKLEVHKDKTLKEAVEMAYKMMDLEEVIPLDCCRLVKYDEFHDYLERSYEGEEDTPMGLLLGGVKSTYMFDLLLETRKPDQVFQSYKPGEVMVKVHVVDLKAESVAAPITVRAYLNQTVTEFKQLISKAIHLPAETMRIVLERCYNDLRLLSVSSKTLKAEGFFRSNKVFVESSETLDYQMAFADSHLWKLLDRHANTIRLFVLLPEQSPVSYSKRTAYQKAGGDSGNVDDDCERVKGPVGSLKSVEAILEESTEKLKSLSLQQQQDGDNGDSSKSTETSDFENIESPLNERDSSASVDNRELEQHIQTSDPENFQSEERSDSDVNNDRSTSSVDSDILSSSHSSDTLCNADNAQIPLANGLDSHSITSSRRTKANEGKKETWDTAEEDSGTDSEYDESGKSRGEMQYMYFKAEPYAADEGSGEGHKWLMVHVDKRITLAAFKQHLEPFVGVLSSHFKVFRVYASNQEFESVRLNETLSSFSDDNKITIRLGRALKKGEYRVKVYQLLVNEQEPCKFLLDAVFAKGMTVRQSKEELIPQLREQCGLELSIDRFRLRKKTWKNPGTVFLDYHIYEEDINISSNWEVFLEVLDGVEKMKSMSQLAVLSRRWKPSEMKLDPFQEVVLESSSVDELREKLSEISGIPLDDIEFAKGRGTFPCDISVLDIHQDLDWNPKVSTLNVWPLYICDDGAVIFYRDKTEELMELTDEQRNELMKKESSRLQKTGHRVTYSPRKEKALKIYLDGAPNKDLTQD
In short: as §1

USP48 = molecular target: T3, USP48 (UniProt Q86UV5)
T3 sequence (whole entry): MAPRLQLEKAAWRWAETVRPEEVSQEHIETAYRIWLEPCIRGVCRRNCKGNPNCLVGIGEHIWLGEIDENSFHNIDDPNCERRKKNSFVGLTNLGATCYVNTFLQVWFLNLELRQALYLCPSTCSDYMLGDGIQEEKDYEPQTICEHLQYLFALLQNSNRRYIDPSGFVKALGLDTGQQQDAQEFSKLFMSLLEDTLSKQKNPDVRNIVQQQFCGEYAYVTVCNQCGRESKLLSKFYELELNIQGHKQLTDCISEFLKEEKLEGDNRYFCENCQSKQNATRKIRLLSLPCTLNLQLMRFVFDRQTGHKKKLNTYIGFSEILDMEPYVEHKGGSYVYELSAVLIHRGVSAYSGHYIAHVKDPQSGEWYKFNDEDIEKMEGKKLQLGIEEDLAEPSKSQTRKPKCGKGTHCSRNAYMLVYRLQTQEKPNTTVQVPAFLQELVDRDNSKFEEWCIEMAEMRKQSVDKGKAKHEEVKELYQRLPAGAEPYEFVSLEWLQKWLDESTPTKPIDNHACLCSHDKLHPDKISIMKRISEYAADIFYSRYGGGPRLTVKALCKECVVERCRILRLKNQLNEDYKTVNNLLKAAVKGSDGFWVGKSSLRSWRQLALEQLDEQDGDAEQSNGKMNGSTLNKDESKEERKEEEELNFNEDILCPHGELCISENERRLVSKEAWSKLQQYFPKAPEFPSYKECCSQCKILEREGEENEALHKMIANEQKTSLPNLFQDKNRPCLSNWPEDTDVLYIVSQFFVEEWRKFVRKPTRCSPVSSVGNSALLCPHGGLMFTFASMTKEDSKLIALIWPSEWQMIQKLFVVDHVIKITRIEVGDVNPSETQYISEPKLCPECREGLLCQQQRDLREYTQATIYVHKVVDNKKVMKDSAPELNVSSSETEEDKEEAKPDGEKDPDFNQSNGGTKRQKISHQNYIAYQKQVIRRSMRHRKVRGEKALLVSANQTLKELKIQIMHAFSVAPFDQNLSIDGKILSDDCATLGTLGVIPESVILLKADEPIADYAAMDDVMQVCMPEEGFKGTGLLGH
In short: as §1

USP5 = molecular target: T4, USP5 (UniProt P45974)
T4 sequence (whole entry): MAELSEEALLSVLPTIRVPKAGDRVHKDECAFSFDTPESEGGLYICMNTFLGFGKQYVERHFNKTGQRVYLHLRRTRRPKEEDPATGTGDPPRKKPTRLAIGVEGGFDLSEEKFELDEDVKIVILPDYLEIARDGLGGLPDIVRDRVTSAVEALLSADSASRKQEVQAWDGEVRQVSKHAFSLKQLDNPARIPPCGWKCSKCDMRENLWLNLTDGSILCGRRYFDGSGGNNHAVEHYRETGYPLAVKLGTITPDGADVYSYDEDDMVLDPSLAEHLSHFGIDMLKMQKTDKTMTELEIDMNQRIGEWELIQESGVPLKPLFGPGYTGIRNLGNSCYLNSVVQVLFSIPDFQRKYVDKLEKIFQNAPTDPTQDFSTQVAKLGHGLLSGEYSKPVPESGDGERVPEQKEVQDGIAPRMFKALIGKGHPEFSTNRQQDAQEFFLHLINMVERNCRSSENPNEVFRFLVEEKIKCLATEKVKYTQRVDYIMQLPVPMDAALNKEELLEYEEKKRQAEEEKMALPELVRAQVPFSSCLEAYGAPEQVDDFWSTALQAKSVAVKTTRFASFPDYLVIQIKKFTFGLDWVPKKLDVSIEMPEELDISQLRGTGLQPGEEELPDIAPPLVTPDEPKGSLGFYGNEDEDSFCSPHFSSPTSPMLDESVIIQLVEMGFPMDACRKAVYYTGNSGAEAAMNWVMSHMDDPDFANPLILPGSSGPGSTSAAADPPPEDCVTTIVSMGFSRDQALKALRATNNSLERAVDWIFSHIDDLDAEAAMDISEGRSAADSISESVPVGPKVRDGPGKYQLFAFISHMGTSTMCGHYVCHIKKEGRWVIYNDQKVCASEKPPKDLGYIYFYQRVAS
In short: as §1

USP54 = USP54 (UniProt Q70EL1)
USP54, sequence (Q70EL1 whole entry): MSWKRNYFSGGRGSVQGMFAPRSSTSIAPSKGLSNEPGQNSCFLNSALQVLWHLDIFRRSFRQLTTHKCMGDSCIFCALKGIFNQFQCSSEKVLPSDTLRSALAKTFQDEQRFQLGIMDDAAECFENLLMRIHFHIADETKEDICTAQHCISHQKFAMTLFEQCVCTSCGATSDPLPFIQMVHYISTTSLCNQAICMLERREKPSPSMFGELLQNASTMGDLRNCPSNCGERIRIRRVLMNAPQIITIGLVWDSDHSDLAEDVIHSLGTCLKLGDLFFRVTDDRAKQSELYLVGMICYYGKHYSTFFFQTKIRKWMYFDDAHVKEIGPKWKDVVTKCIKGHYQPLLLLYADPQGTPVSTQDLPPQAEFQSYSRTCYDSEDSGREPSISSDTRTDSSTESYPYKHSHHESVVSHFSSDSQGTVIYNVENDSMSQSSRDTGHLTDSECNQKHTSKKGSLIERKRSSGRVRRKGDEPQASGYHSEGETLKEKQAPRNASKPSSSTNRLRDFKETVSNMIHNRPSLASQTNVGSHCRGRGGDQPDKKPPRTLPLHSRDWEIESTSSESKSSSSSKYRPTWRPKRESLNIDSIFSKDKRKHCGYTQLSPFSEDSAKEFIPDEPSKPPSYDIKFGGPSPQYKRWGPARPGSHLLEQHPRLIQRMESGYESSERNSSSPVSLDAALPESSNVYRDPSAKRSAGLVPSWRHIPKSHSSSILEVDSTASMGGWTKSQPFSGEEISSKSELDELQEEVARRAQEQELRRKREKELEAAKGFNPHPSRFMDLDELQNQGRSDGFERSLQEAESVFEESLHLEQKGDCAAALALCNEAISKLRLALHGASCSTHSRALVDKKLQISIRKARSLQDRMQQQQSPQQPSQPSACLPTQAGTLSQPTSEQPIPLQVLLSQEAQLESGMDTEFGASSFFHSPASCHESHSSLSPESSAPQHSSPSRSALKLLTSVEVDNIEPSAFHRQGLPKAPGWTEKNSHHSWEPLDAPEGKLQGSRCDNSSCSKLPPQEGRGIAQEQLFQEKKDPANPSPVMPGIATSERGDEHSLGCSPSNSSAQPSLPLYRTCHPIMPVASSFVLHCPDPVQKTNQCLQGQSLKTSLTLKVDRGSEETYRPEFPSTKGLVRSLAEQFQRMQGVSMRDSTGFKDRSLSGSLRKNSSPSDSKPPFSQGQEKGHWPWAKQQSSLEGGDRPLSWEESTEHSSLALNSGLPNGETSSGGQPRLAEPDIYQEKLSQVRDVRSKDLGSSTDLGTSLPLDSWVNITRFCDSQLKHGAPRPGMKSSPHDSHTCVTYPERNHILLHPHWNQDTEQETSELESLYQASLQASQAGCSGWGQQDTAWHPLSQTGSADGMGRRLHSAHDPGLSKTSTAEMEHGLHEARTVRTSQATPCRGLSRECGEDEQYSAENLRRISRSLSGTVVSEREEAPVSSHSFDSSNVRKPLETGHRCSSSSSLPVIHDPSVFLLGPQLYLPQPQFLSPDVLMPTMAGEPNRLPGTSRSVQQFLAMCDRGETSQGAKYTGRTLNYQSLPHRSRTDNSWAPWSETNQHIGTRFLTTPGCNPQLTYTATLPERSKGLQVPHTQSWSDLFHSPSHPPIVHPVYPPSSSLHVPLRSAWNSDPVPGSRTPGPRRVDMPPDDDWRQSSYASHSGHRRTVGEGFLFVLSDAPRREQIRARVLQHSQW
In short: as §1

USP7 = USP7 (UniProt Q93009)
USP7, sequence (Q93009 whole entry, looked up): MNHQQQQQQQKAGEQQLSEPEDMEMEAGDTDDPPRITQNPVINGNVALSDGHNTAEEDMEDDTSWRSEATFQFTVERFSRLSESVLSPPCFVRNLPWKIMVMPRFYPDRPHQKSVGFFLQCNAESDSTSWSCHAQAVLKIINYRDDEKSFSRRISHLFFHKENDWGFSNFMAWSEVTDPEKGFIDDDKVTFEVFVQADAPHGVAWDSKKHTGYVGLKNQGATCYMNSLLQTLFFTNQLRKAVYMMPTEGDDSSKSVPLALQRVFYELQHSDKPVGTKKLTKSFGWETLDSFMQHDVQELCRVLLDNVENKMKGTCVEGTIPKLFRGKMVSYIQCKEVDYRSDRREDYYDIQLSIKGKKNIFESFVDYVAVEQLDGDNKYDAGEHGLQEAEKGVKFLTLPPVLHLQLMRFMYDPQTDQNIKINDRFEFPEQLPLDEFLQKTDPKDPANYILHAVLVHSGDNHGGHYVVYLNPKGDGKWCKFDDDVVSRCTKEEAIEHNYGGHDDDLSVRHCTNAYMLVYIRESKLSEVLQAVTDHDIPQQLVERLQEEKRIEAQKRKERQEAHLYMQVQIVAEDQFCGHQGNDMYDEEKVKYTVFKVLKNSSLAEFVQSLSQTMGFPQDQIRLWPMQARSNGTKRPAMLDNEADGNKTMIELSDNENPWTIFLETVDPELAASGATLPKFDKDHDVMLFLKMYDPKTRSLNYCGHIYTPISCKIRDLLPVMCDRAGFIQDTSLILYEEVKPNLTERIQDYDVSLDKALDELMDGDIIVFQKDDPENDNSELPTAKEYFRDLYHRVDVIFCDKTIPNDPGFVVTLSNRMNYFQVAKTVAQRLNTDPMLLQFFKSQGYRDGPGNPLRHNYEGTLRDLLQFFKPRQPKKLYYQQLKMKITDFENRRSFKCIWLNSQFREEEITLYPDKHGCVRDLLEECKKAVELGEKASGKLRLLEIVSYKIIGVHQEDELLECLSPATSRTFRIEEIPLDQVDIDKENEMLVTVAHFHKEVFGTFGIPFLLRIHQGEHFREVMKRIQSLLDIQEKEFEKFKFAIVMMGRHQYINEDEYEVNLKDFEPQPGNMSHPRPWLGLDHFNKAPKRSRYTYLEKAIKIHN
In short: as §1

USP8 = molecular target: T5, USP8 (UniProt P40818)
T5 sequence (whole entry): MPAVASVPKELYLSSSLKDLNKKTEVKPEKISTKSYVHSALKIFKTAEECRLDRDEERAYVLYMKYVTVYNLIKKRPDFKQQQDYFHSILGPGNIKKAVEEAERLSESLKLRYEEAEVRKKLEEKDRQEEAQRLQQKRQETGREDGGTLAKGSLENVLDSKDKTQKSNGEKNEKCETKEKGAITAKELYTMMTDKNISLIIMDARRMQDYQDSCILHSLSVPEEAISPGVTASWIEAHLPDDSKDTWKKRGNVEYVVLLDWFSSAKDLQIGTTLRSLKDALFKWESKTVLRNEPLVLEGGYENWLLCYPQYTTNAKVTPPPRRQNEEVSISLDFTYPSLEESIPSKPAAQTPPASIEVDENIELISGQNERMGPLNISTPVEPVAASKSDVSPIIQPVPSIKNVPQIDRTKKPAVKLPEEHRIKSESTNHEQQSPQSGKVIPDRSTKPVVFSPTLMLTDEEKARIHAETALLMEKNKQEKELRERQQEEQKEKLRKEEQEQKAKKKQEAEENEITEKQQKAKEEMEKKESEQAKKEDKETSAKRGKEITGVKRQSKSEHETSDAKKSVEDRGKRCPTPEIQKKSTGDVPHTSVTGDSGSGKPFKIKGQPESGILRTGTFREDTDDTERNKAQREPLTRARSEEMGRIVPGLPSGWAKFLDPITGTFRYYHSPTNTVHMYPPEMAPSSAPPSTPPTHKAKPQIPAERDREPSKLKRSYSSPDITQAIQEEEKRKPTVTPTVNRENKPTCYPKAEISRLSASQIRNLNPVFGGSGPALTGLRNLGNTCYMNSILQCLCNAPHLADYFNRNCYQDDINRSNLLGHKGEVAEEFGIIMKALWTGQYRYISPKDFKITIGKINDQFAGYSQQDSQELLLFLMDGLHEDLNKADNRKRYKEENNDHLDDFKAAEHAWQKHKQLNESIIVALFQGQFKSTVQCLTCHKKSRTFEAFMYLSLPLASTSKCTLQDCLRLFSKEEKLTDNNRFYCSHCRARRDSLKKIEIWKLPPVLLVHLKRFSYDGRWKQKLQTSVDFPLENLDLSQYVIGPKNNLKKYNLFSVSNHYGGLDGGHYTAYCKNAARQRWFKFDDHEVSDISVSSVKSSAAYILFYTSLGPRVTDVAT
In short: as §1

Measured: log2 ratio of Biotin-Ahx-Ub-VS probe labelling

Cl.O=C(CCl)N1CCn2cncc2C1
inactive: USP42 0.404 | USP46 -0.137 | USP47 0.174 | USP48 -0.0876 | USP5 -0.362 | USP54 0.158 | USP7 -0.527 | USP8 -0.217
